Only some compounds are listed: those with a hit (about 2.3% of all), similar ones and a draw of the others.
UBC13 inh: human UBC13 polyubiquitination inhibition | P61088 | UBC13 polyubiquitin chain formation, TR-FRET | inhibition, % at 20 µM | 330,000 tested, 0.47% active | AID 485273; in the data active = inhibition above about 45%, passing the limit was not always enough
Target sequence (P61088 whole entry, looked up): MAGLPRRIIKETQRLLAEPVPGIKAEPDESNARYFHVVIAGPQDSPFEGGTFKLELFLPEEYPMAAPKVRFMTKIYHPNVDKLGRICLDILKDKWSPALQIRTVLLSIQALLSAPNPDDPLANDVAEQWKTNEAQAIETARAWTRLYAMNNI
MEKK2 mut-MEK5: signal of MEK5 binding to mutant human MEKK2 PB1 domain. bead flow cytometry, Alexa488-MEK5 binding to MEKK2 mutant. percent response, % at 10 µM. 290,000 tested, 0.35% active. AID 1530; in the data active = percent response above about 24%, passing the limit was not always enough
MEKK3 PB1 HTS: MEKK3-MEK5 PB1 interaction, increase or decrease. 290,000 tested, 1.4% active. Q99759. bead-based flow cytometry, Alexa488-MEK5 binding to MEKK3; actives lie on both sides; 0 = blocked by unlabeled MEK5, 100 = vehicle. binding response (% of control), % at 10 µM;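 active = binding response more than 3 SD above or below the average of its plate-row segment, actives on both sides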;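 also: Alexa488 bead fluorescence after subtracting the streptavidin-only scavenger bead signal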
MEKK2wt PB1 HTS: raises or lowers MEK5 binding to wildtype human MEKK2 PB1 domain. 290,000 tested, 1.1% active. Q9Y2U5. bead flow cytometry, Alexa488-MEK5 binding to MEKK2 WT; actives lie on both sides. binding response (% of control), % at 10 µM; in the data active = binding response below about 67% or above about 130%
MEKK2wt confirm: raises or lowers MEK5 binding to wildtype human MEKK2, retest | shares compounds with MEKK3 PB1 HTS | binding response (% of control), % at 10 µM | bead flow cytometry, Alexa488-MEK5 binding to MEKK2 WT; actives lie on both sides | 5,900 tested, 2.4% active; in the data active = binding response below about 16% or above about 210%; inactive = in between
MEKK2mut-MEK5: signal of MEK5 binding to mutant human MEKK2, retest; shares compounds with MEKK3 PB1 HTS; bead flow cytometry, Alexa488-MEK5 binding to MEKK2 mutant; percent response, % at 10 µM; 5,900 tested, 2% active; AID 1893; in the data active = percent response mostly above about 71%, no sharp cut-off; inactive = mostly below about 38%;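 also: higher means compound restores mutant binding toward wildtype level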
MEKK3 confirm: confirmation of inhibitors of MEK5 binding to human MEKK3. shares compounds with MEKK3 PB1 HTS. bead flow cytometry, Alexa488-MEK5 binding to MEKK3; hits give low values. binding response (% of control), % at 10 µM. 5,900 tested, 1.8% active;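 active = binding response below 72% of control, or above a set upper limit, though filed actives all read lower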;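 also: lower values mean stronger disruption of MEK5 binding to MEKK3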
Each line names hits and unclear results; the compound was inactive in the other large screens (follow-up assays come after a bar, where shown); [ ] = remark or other dose.

Cc1c(NC(=O)COC(=O)CSc2ccc(C(N)=O)cc2[N+](=O)[O-])c(=O)n(-c2ccccc2)n1C	none
COC(=O)c1c(C)oc(C)c1S(=O)(=O)N(Cc1ccccc1)C(C)C	MEKK3 PB1 HTS 129 | MEKK2wt confirm -2.0[inhibitor] | MEKK2mut-MEK5 inactive | MEKK3 confirm inactive
CCN(CC)CCN(C(=O)c1ccc(C(=O)c2ccccc2)cc1)c1nc2c(OC)cccc2s1	MEKK2 mut-MEK5 42, MEKK2wt PB1 HTS 178 | MEKK2wt confirm inactive | MEKK2mut-MEK5 inactive | MEKK3 confirm inactive
NC(=O)C[n+]1cccc(CNC(=O)c2ccc(OC(F)F)cc2)c1	none
O=C(c1cc(S(=O)(=O)N2CCOCC2)ccc1Cl)N1CCc2ccccc2C1	none
Nc1ccccc1SCC(=O)Nc1ccc2c(c1)OCO2	none
Cc1cc(-c2nn(-c3ccccc3F)cc2CN2CCN(c3ccncc3)CC2)c(C)s1	MEKK2wt PB1 HTS 172.0 | MEKK2wt confirm inactive | MEKK2mut-MEK5 inactive | MEKK3 confirm inactive
O=C(O)/C(=C/c1ccco1)NC(=O)c1ccccc1	MEKK3 PB1 HTS 128.0 | MEKK2wt confirm inactive | MEKK2mut-MEK5 inactive | MEKK3 confirm inactive
O=C(O)CCn1c(SCc2ccccc2)nc2ccccc21	MEKK3 PB1 HTS 0.0[inhibitor], MEKK2wt PB1 HTS 0.0[inhibitor] | MEKK2wt confirm inactive | MEKK2mut-MEK5 inactive | MEKK3 confirm inactive
Cc1oc(-c2ccccc2)nc1CSc1nc2c(c(=O)[nH]1)CCC2	MEKK3 PB1 HTS 60[inhibitor] | MEKK2wt confirm inactive | MEKK2mut-MEK5 inactive | MEKK3 confirm inactive
Cc1[nH]n(-c2cccc3ccccc23)c(=O)c1/C=N/NC(=O)c1cccc([N+](=O)[O-])c1	MEKK3 PB1 HTS 61[inhibitor] | MEKK2wt confirm inactive | MEKK2mut-MEK5 inactive | MEKK3 confirm inactive
COC(=O)c1c(C)oc(C)c1S(=O)(=O)N1CCCC1	MEKK3 PB1 HTS 131 | MEKK2wt confirm inactive | MEKK2mut-MEK5 inactive | MEKK3 confirm inactive
CC1CCC(NC(=O)c2ccc3c(c2)OCO3)CC1 (configuration not stated)	none
Cc1ccc(N=Nc2cc(C)ccc2O)c(C)c1	MEKK3 PB1 HTS 5.0[inhibitor], MEKK2wt PB1 HTS 8.0[inhibitor] | MEKK2wt confirm inactive | MEKK2mut-MEK5 inactive | MEKK3 confirm inactive
Cc1ccc(Cn2cnc3ccccc32)cc1C	MEKK3 PB1 HTS 74[inhibitor] | MEKK2wt confirm inactive | MEKK2mut-MEK5 inactive | MEKK3 confirm inactive
O=C1C=CC(=O)N1CCCCCCN1C(=O)C=CC1=O	MEKK2 mut-MEK5 62.0 (no result: UBC13 inh) | MEKK2wt confirm inactive | MEKK2mut-MEK5 inactive | MEKK3 confirm inactive
CC1CC(C)CN(C(=O)c2ccc3c(c2NCCO)C(=O)c2ccccc2C3=O)C1 (configuration not stated)	none
Cc1ncsc1CCC(=O)N1CCCC(Nc2ccc(C(C)C)cc2)C1 (configuration not stated)	none
O=C(Nc1ccc(F)cc1)c1cccc(N2C(=O)C3C4C=CC(C5CC45)C3C2=O)c1 (configuration not stated)	none
CC(C)=CCC[C@](C)(OC1OC(COC2OCC(O)C(O)C2O)C(O)C(O)C1O)C1CC[C@]2(C)C1C(O)CC1[C@@]3(C)CCC(O[C@@H]4O[C@H](CO)C(O)C(O)C4O[C@@H]4OC(CO)C(O)C(O)C4O)C(C)(C)C3CC[C@]12C (some centres not stated)	none (no result: MEKK2 mut-MEK5, MEKK3 PB1 HTS, MEKK2wt PB1 HTS)
Cc1cc(C(=O)COC(=O)CC2Sc3ccccc3NC2=O)c(C)n1-c1ccccc1 (configuration not stated)	MEKK3 PB1 HTS 136 | MEKK2wt confirm inactive | MEKK2mut-MEK5 inactive | MEKK3 confirm inactive
CN(C)C(=S)NCc1ccccc1	none
CC(C)[C@H](NC(N)=O)C(=O)NCCc1ccc(Cl)cc1	none
NC(=O)C1CCN(c2ncc(C(F)(F)F)cc2Cl)CC1	MEKK3 PB1 HTS 130.0 | MEKK2wt confirm inactive | MEKK2mut-MEK5 inactive | MEKK3 confirm inactive
Cn1nc(-c2ccc(Cl)cc2)c2cc(C(=O)NCCCN3CCCC3)sc21	MEKK2wt PB1 HTS 201 | MEKK2wt confirm inactive | MEKK2mut-MEK5 inactive | MEKK3 confirm inactive
C=CCNC(=S)N1CCN(c2cc3c(cc2F)c(=O)c(C(=O)O)cn3CC)CC1	none
CN(C)CCCN(C(=O)c1ccco1)c1nc2c(F)cccc2s1	MEKK2 mut-MEK5 68.0, MEKK3 PB1 HTS 62.0[inhibitor] | MEKK2wt confirm inactive | MEKK2mut-MEK5 inactive | MEKK3 confirm inactive
COC(=O)C1=C(C(=O)OC)C(c2ccc(OC)c(OC)c2)c2sc(=O)[nH]c2S1 (configuration not stated)	MEKK3 PB1 HTS 55[inhibitor], MEKK2wt PB1 HTS 60[inhibitor] | MEKK2wt confirm inactive | MEKK2mut-MEK5 inactive | MEKK3 confirm inactive
C#CCOCCOCCOCCNc1nc(N2CCN(C(=O)[C@H]([C@@H](C)CC)n3cc([C@@H](N)CC(C)C)nn3)CC2)nc(N2CCN(C(=O)[C@H](CCCCN)n3cc([C@@H](N)CC(C)C)nn3)CC2)n1	UBC13 inh 55, MEKK2wt PB1 HTS 151 | MEKK2wt confirm inactive | MEKK2mut-MEK5 inactive | MEKK3 confirm inactive
N=c1scc(-c2ccccc2)n1/N=C/c1ccco1	MEKK2 mut-MEK5 55 | MEKK2wt confirm inactive | MEKK2mut-MEK5 inactive | MEKK3 confirm inactive
O=c1ccc(Cl)cn1Cc1ccccc1F	MEKK3 PB1 HTS 127.0 | MEKK2wt confirm inactive | MEKK2mut-MEK5 inactive | MEKK3 confirm inactive
Cc1cccc(-n2c(=O)c3c4c(sc3n3c(=S)[nH]nc23)CCC4)c1	MEKK3 PB1 HTS 131 | MEKK2wt confirm inactive | MEKK2mut-MEK5 inactive | MEKK3 confirm inactive
O=c1[nH]nc(CNc2ccc(OC(F)(F)F)cc2)c2ccccc12	MEKK3 PB1 HTS 39.0[inhibitor] | MEKK2wt confirm inactive | MEKK2mut-MEK5 inactive | MEKK3 confirm inactive
CC1CCCC(NC(=O)COC(=O)COc2cccc(F)c2)C1C (configuration not stated)	none (no result: MEKK2 mut-MEK5, MEKK3 PB1 HTS, MEKK2wt PB1 HTS)
Cc1ccc(NC(=S)N/N=C/c2ccc([N+](=O)[O-])s2)cc1	MEKK2wt PB1 HTS 62.0[inhibitor] | MEKK2wt confirm inactive | MEKK2mut-MEK5 inactive | MEKK3 confirm inactive
Cc1nc2ccccc2c(=O)n1NC(=O)c1ccccc1Br	none

Assay outcomes: PubChem BioAssay, several laboratories
